Measurements reported in PubChem BioAssay AID1159580 (chemical genetic matrix, 2015).
Among all 5,500 compounds or so, about 2,000 (36%) were called active. Inconclusive results (about 18%) are left out. No stated cut-off is given here; in the data, active means normalized growth mostly below about 0.91 (no sharp cut-off); inconclusive means no clear call, values can overlap the other calls; inactive means mostly above about 0.92. The list shows a part of the results.

Experiment: chemical genetic growth profiling, strain panel (AID 1159580);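 further: tested at 20 µM; growth read once vehicle control cultures reached saturation at 30 °C; 1 = growth at the plate median or of vehicle wells; lower values mean less growth of the strain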
Conditions: S. cerevisiae deletion strains, growth OD
[1] = locus YAL040C, strain CLN3, active compounds read low
[2] = locus YCL061C, strain MRC1 (second series), active compounds read low
[3] = locus YDR150W, strain NUM1, active compounds read low
[4] = locus YDR363W, strain ESC2, active compounds read low
[5] = locus YER002W, strain NOP16, active compounds read low
[6] = locus YGR078C, strain PAC10, active compounds read low
[7] = locus YJR075W, strain HOC1, active compounds read low
[8] = locus YMR263W, strain SAP30, active compounds read low
[9] = locus YMR307W, strain GAS1, active compounds read low
[10] = locus YNL175C, strain NOP13, active compounds read low
[11] = locus YNL197C, strain WHI3, active compounds read low
[12] = locus YNL224C, strain SQS1, active compounds read low
[13] = locus YOR083W, strain WHI5 (second series), active compounds read low
[14] = locus YPL055C, strain LGE1, active compounds read low
[15] = locus YDL101C, strain DUN1, active compounds read low
[16] = locus YHR030C, strain SLT2, active compounds read low
[17] = locus YNL128W, strain TEP1, active compounds read low
[18] = locus YNL153C, strain GIM3, active compounds read low
[19] = locus YNL322C, strain KRE1, active compounds read low

Measured: normalized growth

CCCCCCCCCCCCCCSCC(=O)O
active: [13] 0.825
inactive: [1] 0.97 | [2] 1.01 | [3] 0.997 | [4] 0.993 | [5] 0.937 | [6] 0.998 | locus YGR229C, strain SMI1, active compounds read low 0.959 | [7] 0.99 | [8] 1 | [9] 0.992 | [10] 0.938 | [11] 0.957 | [12] 0.954 | [14] 0.955

CCCC(C)(SCC(=O)O)SCC(=O)O
inactive: locus YAL013W, strain DEP1, active compounds read low 1 | locus YBR229C, strain ROT2, active compounds read low 1 | [15] 1.09 | [3] 1.03 | locus YEL061C, strain CIN8, active compounds read low 0.951 | [6] 1.02 | [16] 1.03 | locus YHR087W, strain rtc3, active compounds read low 0.98 | locus YJL187C, strain SWE1, active compounds read low 1 | locus YJR043C, strain POL32, active compounds read low 1.01 | [7] 1.04 | locus YKL190W, strain CNB1, active compounds read low 0.992 | locus YLR039C, strain RIC1, active compounds read low 0.981 | locus YLR058C, strain SHM2 (second series), active compounds read low 0.984 | locus YLR085C, strain ARP6, active compounds read low 1.02 | locus YLR262C, strain YPT6, active compounds read low 1.02 | locus YML094W, strain GIM5, active compounds read low 0.993 | locus YMR219W, strain ESC1, active compounds read low 0.999 | [8] 1.01 | [17] 0.985 | [18] 1.04 | locus YNL298W, strain CLA4 (second series), active compounds read low 1.02 | [19] 0.993 | locus YNR030W, strain Alg12, active compounds read low 1.01 | locus YOL006C, strain TOP1, active compounds read low 1 | [14] 1 | locus YPL241C, strain CIN2, active compounds read low 1.05 | locus YPR135W, strain CTF4, active compounds read low 1.08

C=CC(=O)N1CCc2cc([N+](=O)[O-])ccc21
inactive: locus YJL128C, strain PBS2, active compounds read low 0.842 | locus YPR111W, strain DBF20, active compounds read low 0.887
active: locus YAR019C, strain CDC15, active compounds read low 0.735 | locus YBL105C, strain PKC1, active compounds read low 0.778 | locus YBR135W, strain CKS1, active compounds read low 0.766 | locus YBR136W, strain MEC1, active compounds read low 0.764 | locus YBR160W, strain CDC28, active compounds read low 0.791 | locus YDL017W, strain CDC7, active compounds read low 0.8 | locus YDL028C, strain MPS1, active compounds read low 0.796 | [15] 0.789 | locus YDL108W, strain KIN28, active compounds read low 0.798 | locus YDL132W, strain cdc53, active compounds read low 0.725 | locus YDL214C, strain PRR2, active compounds read low 0.37 | locus YDR052C, strain DBF4, active compounds read low 0.827 | locus YDR054C, strain cdc34, active compounds read low 0.689 | locus YDR226W, strain ADK1, active compounds read low 0.839 | locus YDR477W, strain SNF1, active compounds read low 0.335 | locus YER123W, strain YCK3, active compounds read low 0.236 | locus YER133W, strain GLC7, active compounds read low 0.275 | locus YFL009W, strain cdc4, active compounds read low 0.739 | locus YFL029C, strain CAK1, active compounds read low 0.72 | locus YFR003C, strain YPI1, active compounds read low 0.807 | locus YFR019W, strain FAB1, active compounds read low 0.369 | locus YFR028C, strain CDC14, active compounds read low 0.805 | locus YGR040W, strain KSS1, active compounds read low 0.287 | locus YGR052W, strain FMP48, active compounds read low 0.308 | locus YGR092W, strain DBF2, active compounds read low 0.12 | [16] 0.253 | locus YHR079C, strain IRE1, active compounds read low 0.255 | locus YHR082C, strain KSP1, active compounds read low 0.263 | locus YHR205W, strain SCH9, active compounds read low 0.228 | locus YIL147C, strain SLN1, active compounds read low 0.794 | locus YJL095W, strain BCK1, active compounds read low 0.276 | locus YJL157C, strain FAR1, active compounds read low 0.315 | locus YJR016C, strain ILV3, active compounds read low 0.742 | locus YJR066W, strain TOR1 (second series), active compounds read low 0.24 | locus YJR066W, strain TOR1, active compounds read low 0.274 | locus YKL048C, strain ELM1, active compounds read low 0.556 | locus YKL067W, strain YNK1, active compounds read low 0.35 | locus YKL101W, strain HSL1, active compounds read low 0.46 | locus YKL193C, strain SDS22, active compounds read low 0.729 | locus YKL203C, strain TOR2, active compounds read low 0.355 | locus YLR113W, strain HOG1, active compounds read low 0.247 | locus YLR133W, strain CKI1, active compounds read low 0.409 | locus YLR403W, strain SFP1, active compounds read low 0.271 | locus YML070W, strain DAK1, active compounds read low 0.311 | locus YMR001C, strain CDC5, active compounds read low 0.744 | locus YMR205C, strain PFK2 (second series), active compounds read low 0.424 | locus YMR277W, strain FCP1, active compounds read low 0.746 | locus YNL006W, strain LST8, active compounds read low 0.754 | locus YNL020C, strain ARK1, active compounds read low 0.412 | locus YNL161W, strain CBK1, active compounds read low 0.737 | locus YNL183C, strain NPR1, active compounds read low 0.22 | locus YNL207W, strain RIO2, active compounds read low 0.757 | locus YNL222W, strain SSU72, active compounds read low 0.734 | locus YNL307C, strain MCK1 (second series), active compounds read low 0.323 | locus YOL078W, strain AVO1, active compounds read low 0.71 | locus YOL136C, strain PFK27, active compounds read low 0.316 | locus YOR061W, strain CKA2, active compounds read low 0.498 | locus YOR119C, strain RIO1, active compounds read low 0.334 | locus YOR231W, strain MKK1, active compounds read low 0.255 | locus YOR329C, strain SCD5, active compounds read low 0.759 | locus YPL031C, strain PHO85, active compounds read low 0.268 | locus YPL153C, strain RAD53, active compounds read low 0.273 | locus YPL204W, strain HRR25, active compounds read low 0.282 | locus YPL209C, strain IPL1, active compounds read low 0.778 | locus YPL256C, strain CLN2, active compounds read low 0.299 | locus YPR025C, strain CCL1, active compounds read low 0.764 | locus YPR106W, strain ISR1, active compounds read low 0.864 | strain NNK1, active compounds read low 0.824 | strain TSCII, active compounds read low 0.643

N#CC(Cc1ccc(O)c(O)c1)C(=O)N1CCc2ccccc21 (stereo not drawn)
inactive: [1] 0.961 | [2] 0.986 | [3] 0.997 | [4] 0.97 | [5] 1.01 | [7] 0.995 | [9] 0.986 | [17] 0.996 | [18] 0.977 | [10] 0.999 | [11] 1.02 | [12] 0.994 | [19] 0.952 | [13] 0.965
